This note sets out measurements from the supplement of paper PMC10037445.

Whole data set: some 2,900 compounds, median “NF-kB SEAP reporter activity, fold change vs agonist alone” near 0.99, cut for the highest 2% near 2.6. The list comes from a sample in which the highest values are over-represented; it also holds similar structures and randomly drawn compounds.

The test system of experiment [1] is RAW-Dual. The experiment in a line: NF-kB SEAP reporter activity, fold change vs agonist alone; higher = enhanced NF-kB activity. A digest of the protocol:
(§1)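 Library stock was pin-tooled at 50 nL into 384-well plates of RAW-Dual macrophages (50,000 cells/well, DMEM), followed 1 h later by a PRR agonist, and the cells were kept at 37 °C, 5% CO2. Supernatant collected after 20 hours was read for IRF by QuantiLuc luminescence and for NF-κB by QuantiBlue absorbance at 620 nm. Reporter activity is fold change over agonist-alone wells, and a well counted as cytotoxic when its IncuCyte confluency was below 70% of agonist controls in both mask sets.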

For experiment [2], the system named is RAW-Dual. The experiment in a line: NF-kB SEAP reporter activity, fold change vs agonist alone; cytotoxicity flag (confluency mask): cytotoxic (confluency <70% of control); higher = enhanced NF-kB activity. A digest of the protocol: as §1
In experiment [3] the test system is RAW-Dual. The experiment in a line: NF-kB SEAP reporter activity, fold change vs agonist alone; cytotoxicity flag (confluency mask): not cytotoxic; higher = enhanced NF-kB activity. A digest of the protocol: as §1
The mark [4] stands for this setting: agonist: ODN 1826 (TLR9) 0.5 ug/mL.
[5] abbreviates: agonist: Pam2CSK4 (TLR2/6) 0.1 ug/mL.
The mark [6] stands for this setting: agonist: Pam3CSK4 (TLR2/1) 0.1 ug/mL.
[7] abbreviates: library stock concentration (final ~1000-fold dilution): 10 mM, cytotoxicity flag (confluency mask): not cytotoxic, agonist: Imiquimod (TLR7) […].
The mark [8] stands for this setting: library stock concentration (final ~1000-fold dilution): 10 mM, cytotoxicity flag (confluency mask): not cytotoxic, agonist: MPLA (TLR4) […].
The mark [9] stands for this setting: library stock concentration (final ~1000-fold dilution): 10 mM water, cytotoxicity flag (confluency mask): not cytotoxic, agonist: Imiquimod (TLR7) […].
Setting [10] is: library stock concentration (final ~1000-fold dilution): 10 mM water, cytotoxicity flag (confluency mask): not cytotoxic, agonist: MPLA (TLR4) […].

As to `Cl.NCCOCCOCCNC(=O)Cc1ccc(Nc2nc(NCc3ccc(F)cc3)nc(NCC3CCCCC3)n2)cc1`, the “NF-kB SEAP reporter activity” value was found to be 1.05 with RAW-Dual [1] (library stock concentration (final ~1000-fold dilution): 10 mM, cytotoxicity flag (confluency mask): cytotoxic (confluency <70% of control), agonist: Imiquimod (TLR7) […]) and 1.59 in the experiment with RAW-Dual [1] (library stock concentration (final ~1000-fold dilution): 10 mM, cytotoxicity flag (confluency mask): cytotoxic (confluency <70% of control), agonist: MPLA (TLR4) […]).

`Cl.NCCOCCOCCNC(=O)Cc1ccc(Nc2nc(NCc3ccc(F)cc3)nc(NCC3CCCCC3)n2)cc1` (library stock concentration (final ~1000-fold dilution): 10 mM): the “NF-kB SEAP reporter activity” value in the experiment on RAW-Dual [2] (agonist: LPS (TLR4) 0.1 ug/mL) was 0.643; in the experiment with RAW-Dual [2] (setting [4]), 0.852; in the experiment with RAW-Dual [2] (setting [5]), 0.738; with RAW-Dual [2] (setting [6]), 0.911.

In the case of `O=C(Nc1nccs1)C(c1cc(F)ccc1O)N1Cc2ccccc2C1=O` (stereo unspecified), the “NF-kB SEAP reporter activity” value in the experiment with RAW-Dual [1] (setting [7]) was found to be 0.944; in the experiment with RAW-Dual [1] (setting [8]), 0.982.

For the compound `O=C(Nc1nccs1)C(c1cc(F)ccc1O)N1Cc2ccccc2C1=O` (stereo unspecified) (library stock concentration (final ~1000-fold dilution): 10 mM), the “NF-kB SEAP reporter activity” value in the experiment with RAW-Dual [3] (agonist: LPS (TLR4) 0.1 ug/mL) came to 0.902; with RAW-Dual [3] (setting [4]) it was 0.989; with RAW-Dual [3] (setting [5]) it was 0.865; in the experiment with RAW-Dual [3] (setting [6]), 1.02.

Consider `CCOC(=O)CC(=O)O`, for which the “NF-kB SEAP reporter activity” value came out at 0.955 in the experiment on RAW-Dual [1] (setting [9]) and 1 with RAW-Dual [1] (setting [10]).

For `CCOC(=O)CC(=O)O` (library stock concentration (final ~1000-fold dilution): 10 mM water), the “NF-kB SEAP reporter activity” value in the experiment with RAW-Dual [3] (agonist: LPS (TLR4) 0.1 ug/mL) worked out at 1.31; in the experiment on RAW-Dual [3] (setting [4]), 1.09; in the experiment with RAW-Dual [3] (setting [5]), 1.18; in the experiment on RAW-Dual [3] (setting [6]), 1.03.

Regarding `CCCCOc1cc(C(=O)NCCN(CC)CC)c2ccccc2n1.Cl`, the “NF-kB SEAP reporter activity” value came to 1.57 in the experiment on RAW-Dual [1] (setting [7]) and 1.01 in the experiment on RAW-Dual [1] (setting [8]).

As for `CCCCOc1cc(C(=O)NCCN(CC)CC)c2ccccc2n1.Cl` (library stock concentration (final ~1000-fold dilution): 10 mM), the “NF-kB SEAP reporter activity” value was 0.994 in the experiment on RAW-Dual [3] (agonist: LPS (TLR4) 0.1 ug/mL), 0.959 in the experiment with RAW-Dual [3] (setting [4]), 0.866 in the experiment on RAW-Dual [3] (setting [5]) and 1.09 in the experiment on RAW-Dual [3] (setting [6]).

In the case of `CN1CCOC(c2ccccc2)c2ccccc2C1.Cl` (stereo unspecified) (library stock concentration (final ~1000-fold dilution): 10 mM water), the “NF-kB SEAP reporter activity” value is 1.36 in the experiment with RAW-Dual [3] (agonist: LPS (TLR4) 0.1 ug/mL), 0.943 in the experiment on RAW-Dual [3] (setting [4]), 1.05 with RAW-Dual [3] (setting [5]) and 0.969 in the experiment with RAW-Dual [3] (setting [6]).

As to `CN1CCOC(c2ccccc2)c2ccccc2C1.Cl` (stereo unspecified), the “NF-kB SEAP reporter activity” value with RAW-Dual [1] (setting [9]) worked out at 1.12; in the experiment with RAW-Dual [1] (setting [10]), 1.03.

As for `COc1ccc(S(=O)(=O)N(CCO)c2ccccc2CN(C)CC=Cc2ccc(Cl)cc2)cc1`, the “NF-kB SEAP reporter activity” value in the experiment with RAW-Dual [1] (setting [7]) was 0.802; in the experiment with RAW-Dual [1] (setting [8]), 1.07.

For the compound `COc1ccc(S(=O)(=O)N(C(C)=O)c2ccccc2/C=C/c2cc[n+]([O-])cc2)cc1`, the “NF-kB SEAP reporter activity” value in the experiment on RAW-Dual [1] (setting [7]) came to 2.17; in the experiment with RAW-Dual [1] (setting [8]), 1.61.

For the compound `COc1ccc(S(=O)(=O)N(C(C)=O)c2ccccc2/C=C/c2cc[n+]([O-])cc2)cc1` (library stock concentration (final ~1000-fold dilution): 10 mM), the “NF-kB SEAP reporter activity” value with RAW-Dual [3] (agonist: LPS (TLR4) 0.1 ug/mL) is 1.85; in the experiment with RAW-Dual [3] (setting [4]) it was 2.59; in the experiment on RAW-Dual [3] (setting [5]), 1.94; with RAW-Dual [3] (setting [6]), 1.43.

On to `COc1ccc(S(=O)(=O)N(CCO)c2ccccc2CN(C)CC=Cc2ccc(Cl)cc2)cc1` (library stock concentration (final ~1000-fold dilution): 10 mM), for which the “NF-kB SEAP reporter activity” value with RAW-Dual [3] (agonist: LPS (TLR4) 0.1 ug/mL) amounted to 0.958; in the experiment with RAW-Dual [3] (setting [4]) it was 0.257; in the experiment on RAW-Dual [3] (setting [5]), 0.537; in the experiment with RAW-Dual [3] (setting [6]), 0.372.

Take `C=C1C(CO)C(O)CC1n1cnc2c(=O)nc(N)[nH]c21` (stereo unspecified): the “NF-kB SEAP reporter activity” value in the experiment on RAW-Dual [1] (setting [8]) came to 1.07.

On to `C=C1C(CO)C(O)CC1n1cnc2c(=O)nc(N)[nH]c21` (stereo unspecified) (library stock concentration (final ~1000-fold dilution): 10 mM), for which the “NF-kB SEAP reporter activity” value in the experiment with RAW-Dual [3] (agonist: LPS (TLR4) 0.1 ug/mL) was 1.32; with RAW-Dual [3] (setting [4]) it was 0.996; with RAW-Dual [3] (setting [5]) it was 1.37; with RAW-Dual [3] (setting [6]), 0.846.

For the compound `CNC1C(O)C(OC2C(NC(=O)C(O)CN)CC(N)C(OC3OC(CN)C(O)C(O)C3O)C2O)OCC1(C)O.O=S(=O)(O)O` (stereo unspecified) (library stock concentration (final ~1000-fold dilution): 10 mM water), the “NF-kB SEAP reporter activity” value was 1.03 in the experiment with RAW-Dual [3] (agonist: LPS (TLR4) 0.1 ug/mL), 1.09 in the experiment with RAW-Dual [3] (setting [4]), 1.3 with RAW-Dual [3] (setting [5]) and 1.14 in the experiment with RAW-Dual [3] (setting [6]).
